# Measurements from PubChem BioAssay.
# The source made the active and inactive calls.
# Tests used:
# [1] = binders of probe aFSTL3 on microarray, primary screen, stem cell growth factor project, biochemical, small-molecule microarray, fluorescence 635/667 (AID 1064); conditions: higher = more signal;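 also: measures binding of the biotinylated anti-FSTL3 antibody to printed compounds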
# [2] = binders from COS7 lysate, DM2A8 probe, primary screen, torsin A project, cell lysate, small-molecule microarray, fluorescence 635/667 (AID 1065); conditions: higher = more signal, COS7 lysate expressing mutant human TOR1A
# [3] = binders of probe aFGF2 on microarray, primary screen, stem cell growth factor project, biochemical, small-molecule microarray, fluorescence 635/667 (AID 1067); conditions: higher = more signal;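 also: measures binding of biotinylated aFGF2 protein to printed compounds on slides; z-score merges feature fluorescence and signal-to-noise across triplicate slides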
# [4] = binders of probe aFGF10 on microarray, primary screen, stem cell growth factor project, biochemical, small-molecule microarray, fluorescence 635/667 (AID 1071); conditions: higher = more signal;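 also: score merges 667 nm spot intensity and signal to noise from triplicate slides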
# [5] = molecular target: Neurogenic locus notch homolog protein 2 (Homo sapiens) (UniProt Q04721); assay: Notch2 binders on small-molecule microarrays, primary screen, biochemical, small-molecule microarray, 635 nm fluorescence, stem cell growth factors (AID 1073); conditions: Notch2 binding, higher = more signal
# [6] = molecular target: Pro-neuregulin-1, membrane-bound isoform (Homo sapiens) (UniProt Q02297); assay: NRG1 binders on small-molecule microarrays, primary screen, psychiatric disease protein project, biochemical, small-molecule microarray, fluorescence 635/667 (AID 1075); conditions: NRG1 binding, 635 nm fluorescence, higher = more signal;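 also: score combines 667 nm spot fluorescence with signal to noise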
# [7] = tested on: Neuregulin-1 EGF-like domain; assay: binders of neuregulin-1 EGF-like domain, primary screen, biochemical, small-molecule microarray, 635 nm fluorescence (AID 1081); conditions: small-molecule microarray binding, higher = more signal;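 also: binding of the protein to compounds printed on small-molecule microarray slides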
# [8] = FRG1 promoter luciferase signal modulators, primary screen, FRG1 inhibition for FSHD, cell-based, C2C12 myotubes, firefly/Renilla luciferase, luminescence (AID 1084); conditions: higher = more signal, called active from +8 up or from −8 down
# [9] = binders of probe aFST on microarray, primary screen, stem cell growth factor project, biochemical, small-molecule microarray, fluorescence 635/667 (AID 1086); conditions: higher = more signal;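 also: score merges 667 nm fluorescence with signal-to-noise of each printed compound spot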
# [10] = binders of probe aHhip on microarray, primary screen, stem cell growth factor project, biochemical, small-molecule microarray, fluorescence 635/667 (AID 1087); conditions: higher = more signal;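 also: score merges spot fluorescence at 667nm with spot signal to noise ratio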
# [11] = tested on: PRMT1 (protein arginine N-methyltransferase 1); assay: PRMT1 binders on small-molecule microarrays, primary screen, biochemical, small-molecule microarray, 635 nm fluorescence (AID 1088); conditions: small-molecule microarray binding, higher = more signal;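 also: binding of Prmt1 protein to compounds spotted on small-molecule microarray slides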
# [12] = yeast growth modulation, basal conditions, primary screen, YJM789 clinical isolate, OD600, 24 h (AID 1089);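 also: growth of clinical yeast isolate S. cerevisiae YJM 789 seeded 1000 cells per well; test concentration not given here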; conditions: S. cerevisiae YJM789 growth, higher = more signal, called active from +8 up or from −8 down
# [13] = fission yeast growth modulation, primary screen, strain 972, OD600, 24 h, no modulator (AID 1090);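 also: basal condition with compound alone and no growth modifier present; test concentration not given here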; conditions: S. pombe 972 growth, higher = more signal, called active from +8 up or from −8 down
# [14] = S. cerevisiae growth modulation with rapamycin, primary screen, strain BY4716, OD600, 96 h (AID 1091); conditions: higher = more signal, called active from +8 up or from −8 down; also: test concentration not given here
# [15] = molecular target: Torsin-1A-interacting protein 2 (Homo sapiens) (UniProt Q8NFQ8); assay: LULL1 binders on small-molecule microarray, primary screen, cell lysate, human LULL1 lysate, 635/667 nm fluorescence (AID 1092); conditions: hLULL1 lysate binding, 635 nm fluorescence, higher = more signal;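 also: probe is lysate of COS7 cells overexpressing human LULL1; score merges per-feature 667 nm fluorescence with signal-to-noise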
# [16] = E. coli growth modulation, two-sided OD650, primary screen, E. coli filamentation project, strain DRC41, 24 h (AID 1093); conditions: OD650, 24 h, higher = more signal, called active from +8 up or from −8 down;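 also: MC1000 strain lacking acrAB efflux and sulA so SOS filamentation is blocked; test concentration not given here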
# [17] = small-molecule microarray binders of probe aLefty2, primary screen, biochemical, biotinylated probe, 635/667 nm fluorescence (AID 1094); conditions: higher = more signal;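 also: score merges spot fluorescence near 667 nm with spot signal-to-noise ratio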
# [18] = tested on: Noggin (protein binding on small-molecule microarray); assay: Noggin binders on small-molecule microarray, primary screen, biochemical, 635/667 nm fluorescence (AID 1095); conditions: 635 nm fluorescence, higher = more signal;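 also: score merges 667 nm feature fluorescence with signal to noise over triplicate slides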
# [19] = molecular target: Neurogenic locus notch homolog protein 3 (Homo sapiens) (UniProt Q9UM47); assay: NOTCH3 binders on small-molecule microarray, primary screen, biochemical, 635/667 nm fluorescence (AID 1096); conditions: NOTCH3 binding, 635 nm fluorescence, higher = more signal
# [20] = small-molecule microarray binders of probe aEGFR, primary screen, biochemical, biotinylated probe, 635/667 nm fluorescence (AID 1097); conditions: higher = more signal;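 also: probe is a biotinylated anti-EGFR antibody binding compounds printed on slides; score combines fluorescence near 667 nm and signal to noise of each spot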
# Sequence of Neurogenic locus notch homolog protein 3 (Homo sapiens) (Q9UM47 whole entry, looked up): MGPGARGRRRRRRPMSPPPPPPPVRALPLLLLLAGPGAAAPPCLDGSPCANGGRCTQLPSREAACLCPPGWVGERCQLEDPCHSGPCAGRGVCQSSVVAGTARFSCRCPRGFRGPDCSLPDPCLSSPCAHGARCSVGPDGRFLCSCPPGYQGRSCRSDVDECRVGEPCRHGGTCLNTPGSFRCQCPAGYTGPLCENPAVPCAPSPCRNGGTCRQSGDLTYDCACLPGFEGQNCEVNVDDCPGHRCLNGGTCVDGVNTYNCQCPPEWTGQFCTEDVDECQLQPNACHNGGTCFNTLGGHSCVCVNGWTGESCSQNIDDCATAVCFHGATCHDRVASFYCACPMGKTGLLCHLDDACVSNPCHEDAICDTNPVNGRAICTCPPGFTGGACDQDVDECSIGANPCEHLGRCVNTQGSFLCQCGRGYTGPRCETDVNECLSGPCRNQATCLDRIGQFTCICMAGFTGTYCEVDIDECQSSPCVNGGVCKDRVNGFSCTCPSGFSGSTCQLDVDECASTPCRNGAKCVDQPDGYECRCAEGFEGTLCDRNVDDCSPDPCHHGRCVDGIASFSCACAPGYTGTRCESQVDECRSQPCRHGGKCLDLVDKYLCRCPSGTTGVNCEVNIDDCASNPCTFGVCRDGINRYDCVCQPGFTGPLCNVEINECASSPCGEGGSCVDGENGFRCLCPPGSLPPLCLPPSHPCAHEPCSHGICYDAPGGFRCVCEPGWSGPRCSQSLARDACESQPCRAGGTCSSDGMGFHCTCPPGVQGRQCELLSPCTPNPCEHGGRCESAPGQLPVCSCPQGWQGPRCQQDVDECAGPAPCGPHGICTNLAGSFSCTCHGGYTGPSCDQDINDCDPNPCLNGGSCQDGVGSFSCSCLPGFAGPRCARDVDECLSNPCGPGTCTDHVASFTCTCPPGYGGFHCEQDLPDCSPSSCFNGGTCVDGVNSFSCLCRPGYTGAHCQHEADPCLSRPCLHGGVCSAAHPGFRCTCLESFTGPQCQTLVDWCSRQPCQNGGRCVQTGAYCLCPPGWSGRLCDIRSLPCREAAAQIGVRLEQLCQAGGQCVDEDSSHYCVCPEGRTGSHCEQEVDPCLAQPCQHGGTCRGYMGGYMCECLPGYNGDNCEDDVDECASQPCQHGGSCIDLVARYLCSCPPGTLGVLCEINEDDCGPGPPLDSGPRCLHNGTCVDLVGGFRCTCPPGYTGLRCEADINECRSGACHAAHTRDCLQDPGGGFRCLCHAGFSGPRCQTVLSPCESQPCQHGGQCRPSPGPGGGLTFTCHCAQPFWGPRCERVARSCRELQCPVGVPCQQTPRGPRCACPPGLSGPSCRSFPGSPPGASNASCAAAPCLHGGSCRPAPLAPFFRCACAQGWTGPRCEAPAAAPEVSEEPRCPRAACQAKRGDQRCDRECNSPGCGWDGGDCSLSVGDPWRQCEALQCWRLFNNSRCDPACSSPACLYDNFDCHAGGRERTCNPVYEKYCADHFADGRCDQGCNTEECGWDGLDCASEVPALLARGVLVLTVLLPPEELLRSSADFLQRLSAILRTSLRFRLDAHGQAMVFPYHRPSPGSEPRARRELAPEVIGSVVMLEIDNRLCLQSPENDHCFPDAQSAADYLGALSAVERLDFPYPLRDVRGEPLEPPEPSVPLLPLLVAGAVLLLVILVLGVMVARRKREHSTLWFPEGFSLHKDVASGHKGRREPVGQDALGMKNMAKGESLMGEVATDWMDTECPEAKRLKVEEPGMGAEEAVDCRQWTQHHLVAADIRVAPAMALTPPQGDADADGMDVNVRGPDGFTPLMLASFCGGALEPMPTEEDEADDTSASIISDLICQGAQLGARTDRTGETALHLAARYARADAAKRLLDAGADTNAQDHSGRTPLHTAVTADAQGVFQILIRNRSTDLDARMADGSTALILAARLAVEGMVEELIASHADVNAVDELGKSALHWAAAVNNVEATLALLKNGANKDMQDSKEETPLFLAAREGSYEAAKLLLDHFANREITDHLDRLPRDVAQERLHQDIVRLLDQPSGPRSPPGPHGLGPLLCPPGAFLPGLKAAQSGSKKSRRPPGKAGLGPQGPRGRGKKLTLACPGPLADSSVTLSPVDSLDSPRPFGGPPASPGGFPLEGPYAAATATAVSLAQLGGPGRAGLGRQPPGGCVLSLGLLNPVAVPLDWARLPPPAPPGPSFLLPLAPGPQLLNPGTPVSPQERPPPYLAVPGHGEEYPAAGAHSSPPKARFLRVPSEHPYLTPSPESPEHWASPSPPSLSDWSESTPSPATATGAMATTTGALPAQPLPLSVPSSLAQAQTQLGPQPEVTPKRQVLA
# Sequence of Neurogenic locus notch homolog protein 2 (Homo sapiens) (Q04721 whole entry, looked up, canonical isoform): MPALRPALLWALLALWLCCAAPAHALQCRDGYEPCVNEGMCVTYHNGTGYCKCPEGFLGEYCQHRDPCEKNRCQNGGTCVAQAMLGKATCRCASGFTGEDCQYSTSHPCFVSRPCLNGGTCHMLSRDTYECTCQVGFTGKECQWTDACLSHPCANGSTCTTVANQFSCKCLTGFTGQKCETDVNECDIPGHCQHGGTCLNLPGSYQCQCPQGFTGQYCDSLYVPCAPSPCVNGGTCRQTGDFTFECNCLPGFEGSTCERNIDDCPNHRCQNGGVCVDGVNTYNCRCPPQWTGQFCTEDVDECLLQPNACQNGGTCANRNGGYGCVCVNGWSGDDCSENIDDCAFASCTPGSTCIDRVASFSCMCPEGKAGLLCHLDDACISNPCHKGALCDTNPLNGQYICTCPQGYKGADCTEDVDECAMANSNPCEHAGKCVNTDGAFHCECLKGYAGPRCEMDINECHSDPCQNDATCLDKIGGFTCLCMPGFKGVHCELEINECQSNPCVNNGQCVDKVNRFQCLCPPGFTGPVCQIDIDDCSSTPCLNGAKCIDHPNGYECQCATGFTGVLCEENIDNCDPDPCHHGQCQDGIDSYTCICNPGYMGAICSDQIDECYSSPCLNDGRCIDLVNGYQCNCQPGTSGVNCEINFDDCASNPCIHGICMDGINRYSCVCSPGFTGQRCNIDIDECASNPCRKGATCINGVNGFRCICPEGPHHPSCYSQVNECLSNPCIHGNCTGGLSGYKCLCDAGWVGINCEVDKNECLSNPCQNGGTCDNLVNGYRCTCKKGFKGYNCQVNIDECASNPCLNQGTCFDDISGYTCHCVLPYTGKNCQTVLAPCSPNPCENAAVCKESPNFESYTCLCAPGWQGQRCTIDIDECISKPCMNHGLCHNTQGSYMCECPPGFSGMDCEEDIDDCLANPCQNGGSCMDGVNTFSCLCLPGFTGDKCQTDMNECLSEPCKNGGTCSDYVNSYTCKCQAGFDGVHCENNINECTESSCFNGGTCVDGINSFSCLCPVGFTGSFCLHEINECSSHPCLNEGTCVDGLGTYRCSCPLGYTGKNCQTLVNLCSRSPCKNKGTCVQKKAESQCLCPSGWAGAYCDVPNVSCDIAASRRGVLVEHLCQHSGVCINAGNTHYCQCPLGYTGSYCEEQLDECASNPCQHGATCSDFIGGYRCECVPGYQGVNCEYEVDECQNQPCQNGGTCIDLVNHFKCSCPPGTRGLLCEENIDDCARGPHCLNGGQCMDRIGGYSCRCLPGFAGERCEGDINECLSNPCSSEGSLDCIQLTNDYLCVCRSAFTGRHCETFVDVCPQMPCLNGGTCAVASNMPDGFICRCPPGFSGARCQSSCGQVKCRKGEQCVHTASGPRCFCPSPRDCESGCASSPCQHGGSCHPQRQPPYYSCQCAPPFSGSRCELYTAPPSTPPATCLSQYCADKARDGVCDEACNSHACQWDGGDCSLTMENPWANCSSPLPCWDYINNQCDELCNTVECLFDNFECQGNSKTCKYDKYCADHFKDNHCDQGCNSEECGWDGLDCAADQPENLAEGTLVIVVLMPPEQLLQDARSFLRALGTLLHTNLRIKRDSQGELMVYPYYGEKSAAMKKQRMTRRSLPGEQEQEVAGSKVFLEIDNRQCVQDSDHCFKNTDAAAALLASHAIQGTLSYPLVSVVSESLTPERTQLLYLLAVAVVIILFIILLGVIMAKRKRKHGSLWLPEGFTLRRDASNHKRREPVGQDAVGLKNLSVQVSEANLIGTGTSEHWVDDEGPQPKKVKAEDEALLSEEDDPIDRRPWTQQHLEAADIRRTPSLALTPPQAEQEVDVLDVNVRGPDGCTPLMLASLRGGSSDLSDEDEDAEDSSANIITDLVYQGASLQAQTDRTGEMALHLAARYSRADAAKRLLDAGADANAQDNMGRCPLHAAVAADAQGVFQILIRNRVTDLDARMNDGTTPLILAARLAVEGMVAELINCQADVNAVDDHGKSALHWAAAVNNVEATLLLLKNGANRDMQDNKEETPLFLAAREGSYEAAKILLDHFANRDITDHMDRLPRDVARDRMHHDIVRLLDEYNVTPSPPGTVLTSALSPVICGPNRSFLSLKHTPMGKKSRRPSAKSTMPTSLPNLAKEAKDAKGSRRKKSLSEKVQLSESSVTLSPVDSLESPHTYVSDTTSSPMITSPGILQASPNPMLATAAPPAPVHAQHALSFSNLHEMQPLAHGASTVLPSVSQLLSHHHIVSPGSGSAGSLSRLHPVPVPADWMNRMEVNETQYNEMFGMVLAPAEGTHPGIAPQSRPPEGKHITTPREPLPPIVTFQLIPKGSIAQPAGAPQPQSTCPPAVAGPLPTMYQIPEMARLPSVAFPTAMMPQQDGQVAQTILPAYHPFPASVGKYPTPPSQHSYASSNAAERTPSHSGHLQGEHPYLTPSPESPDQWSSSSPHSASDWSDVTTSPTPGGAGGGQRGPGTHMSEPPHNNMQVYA
Compound,composite z-score [1],composite z-score [2],composite z-score [3],composite z-score [4],composite z-score [5],composite z-score [6],composite z-score [7],z-score [8],composite z-score [9],composite z-score [10],composite z-score [11],z-score [12],z-score [13],z-score [14],composite z-score [15],z-score [16],composite z-score [17],composite z-score [18],composite z-score [19],composite z-score [20]
C=C[C@@H](OC)[C@H](OC(=O)Nc1ccc(SC)cc1)c1ccc(OCCO)cc1,0.0275,0.363,0.0166,0.485,0.794,1.43,1.33,6.53 (inactive),0.574,0.675,1.13,0.456 (inactive),-0.675 (inactive),0.0094 (inactive),2.11,0.0144 (inactive),-0.057,0.822,0.82,-0.039
C=CC1c2cc(O)c(OC)cc2CCN1Cc1ccc([N+](=O)[O-])o1 (stereo not given),0.29,0.381,-0.0156,0.673,1.12,1.64,1.09,-0.0303 (inactive),0.457,0.245,-0.047,0.994 (inactive),-0.61 (inactive),0.757 (inactive),2.77,0.694 (inactive),0.0761,-0.273,0.606,0.0779
COc1ccc([Si](C)(C)[C@@H]2[C@@H](CCn3cc([C@H](O)c4ccccc4)nn3)O[C@]3(C(=O)N(c4ccccc4)c4ccccc43)[C@H]2C)cc1,-0.162,0.297,-0.0824,0.211,0.0701,0.336,0.75,-0.587 (inactive),-0.0029,-0.122,1.11,-0.613 (inactive),-0.101 (inactive),1.43 (inactive),0.986,1.15 (inactive),-0.0998,0.431,0.281,-0.0452
CC(C)C[C@@H]1NC(=O)[C@H]2C[C@@H](C(=O)NCCCCCN)[C@@H](c3cccc(OCCO)c3)N2C1=O,0.721,-0.1,-0.107,0.0414,-0.182,0.896,1.24,-0.599 (inactive),-0.565,-0.0645,0.808,-3.54 (inactive),-0.726 (inactive),-1.04 (inactive),0.872,0.545 (inactive),0.13,-0.993,0.135,-0.14
COCCOC(=O)N1C(=O)[C@@]2(c3cc(C#CCC(C(=O)OC)C(=O)OC)ccc31)[C@H](c1ccc(O)cc1)N1[C@H](c3ccccc3)[C@H](c3ccccc3)OC(=O)[C@H]1[C@@H]2C(=O)NC[C@H](O)c1ccccc1,-0.32,0.63,0.0521,0.144,0.147,1.12,1.04,1.15 (inactive),0.169,0.0749,1.38,0.326 (inactive),-0.371 (inactive),0.875 (inactive),2.75,1.81 (inactive),-0.0788,0.171,0.68,0.0153
C=C(C)[C@@H]1CC=C(C(O)C2C=CC3C(=O)N(c4ccccc4)C(=O)C3N2Nc2ccc(C#N)cc2)CC1 (stereo not given in full),-0.266,-0.278,0.169,0.783,1.65,1.81,1.33,-1.74 (inactive),1.53,-0.112,1.54,0.188 (inactive),0.369 (inactive),4.16 (inactive),3.33,-1.9 (inactive),0.386,0.35,1.04,0.0717
Cc1cccc([C@H]2C[C@H]3C(Br)=C[C@@H]2C(=O)[C@]32CO2)c1,0.165,0.0316,-0.182,-0.228,-0.0632,-0.424,-0.779,1.02 (inactive),-0.264,-0.0169,-0.373,-0.749 (inactive),-20.5 (active),-1.2 (inactive),-0.831,0.779 (inactive),-0.0416,-0.329,-0.867,-0.626
CCOC(=O)C[C@H]1[C@H](OC(=O)c2ccc(-c3ccccc3)cc2)[C@@H](NC(=O)Cc2ccc(OC)cc2)c2cc(OCCCO)ccc2N1C(=O)Cc1ccc(OC)cc1,-0.278,-0.236,-0.101,0.102,0.216,0.243,-0.29,-0.362 (inactive),0.3,-0.154,0.287,1.09 (inactive),-0.231 (inactive),1.63 (inactive),1.55,1.3 (inactive),-0.0769,-0.542,-0.0636,-0.094
CCOC(=O)C1=CC[C@@H](c2ccccc2)N(S(=O)(=O)c2ccc(C)cc2)[C@H]1c1cccc(OC)c1,0.154,-0.133,0.0182,0.31,1.34,1.28,0.746,-2.57 (inactive),0.648,-0.0203,1.06,0.498 (inactive),1.52 (inactive),2.05 (inactive),2.19,-0.439 (inactive),0.116,-0.266,0.618,-0.0407
COc1ccc([Si](C)(C)[C@@H]2[C@@H](CCn3cc([C@H](O)c4ccccc4)nn3)O[C@]3(C(=O)N(Cc4cccc(N5C(=O)c6cccc7cccc5c67)c4)c4ccccc43)[C@H]2C)cc1,0.022,-0.362,-0.146,-0.472,-0.643,0.173,0.741,-0.814 (inactive),-0.0472,-0.309,0.645,0.738 (inactive),1.21 (inactive),2.54 (inactive),0.98,-0.143 (inactive),-0.139,-0.319,-0.048,-0.182
